From PubChem BioAssay
HepG2 tox: counter-screen for TGF-b inhibitors: cytotoxicity in HepG2 cells | HepG2 CAGA-GFP viability, ATP luminescence, 18 h | 410,000 tested, 0.76% active | Potency, µM (titrated, usually from 46.1 µM), for the others: top-dose activity change, negative = cytotoxicity, usual class: cytotoxic
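HepG2 CAGA-GFP cells (1000/well, DMEM with 1% FBS) received compound, then TGF-beta at 500 pg/mL final, and were incubated 18 hours at 37 degrees C. Viability was read by CellTiter-Glo luminescence. Media-only wells were set as complete cell-killing and DMSO as no toxicity.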
A549 tox: kills or reduces viability of A549 cells in Nrf2 counter-screen. A549 ARE-Fluc cells, CellTiter-Fluor viability, 18-24 h. Potency, µM (highest dose often 46 µM), for the others: top-dose activity change, negative = cytotoxicity, hits mostly inhibitors. 390,000 tested, 0.16% active. AID 504648; further: on the % scale 0 is the no-effect control and ±100 the full control effect
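A549 ARE-Fluc cells in 5% FBS OPTI-MEM, 5000 cells/well, rested 2 h then exposed to compounds in concentration-response for 18-24 h at 37 °C. Viability by CellTiter-Fluor fluorescence (Ex 405/Em 525) after 30 min; luciferase luminescence (BugLite, 15 min, RT) read afterwards.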
TGFb SMAD3 inh: inhibitors of TGF-b signaling. HepG2 CAGA-GFP TGF-b/SMAD3 reporter, GFP fluorescence, 18 h; TGF-beta stimulated, 500 pg/mL final. Potency, µM (top dose mostly 46.1 µM), without a hit: top-dose activity, negative = inhibition, hits mostly inhibitors. 410,000 tested, 1.2% active; further: on the % scale 0 is the no-effect control and ±100 the full control effect; nearly all actives have a fitted effect of over 65% in size
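Cell-based qHTS in HEPG2 carrying a CAGA-GFP Smad reporter; compounds added before 500 pg/mL final TGF-beta, 18 h incubation at 37 degrees C, GFP fluorescence quantified per cell by imaging cytometry.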
ATXN2 expr inh: ATXN2 expression inhibition | HEK-293 ATXN2-luciferase reporter, luminescence, 24 h | Potency, µM (doses to about 57 µM), inactives show top-dose activity change, negative = inhibition, most hits filed as inhibitors | AID 1745845 | 360,000 tested, 0.72% active; further: on the % scale 0 is the no-effect control and ±100 the full control effect; nearly all actives have a fitted effect of over 55% in size
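qHTS (up to 57 uM final) was run with 24 h compound exposure of reporter cells at 37 °C. Each well was multiplexed: SteadyGlo luminescence measured ATXN2-luciferase expression after a fluorogenic Gly-Phe-AFC viability readout (25 uM final).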
ATXN viability: reduces viability in counter-screen for ATXN expression inhibitors. S2 cells (HEK-293 line with an ATXN2-luciferase reporter) viability, CellTiter-Fluor protease fluorescence, 24 h. Potency, µM (series often up to 56.7 µM), usual class: cytotoxic. 400,000 tested, 0.49% active. AID 651635; further: nearly all actives have a fitted effect of over 40% in size
Nrf2 inh: blocks Nrf2 signaling | A549 ARE-Fluc reporter, luciferase luminescence, 18-24 h | Potency, µM (doses to about 46 µM), inactives show at the top dose activity change, negative = inhibition, usual class: inhibitors | 360,000 tested, 2.1% active | AID 504444; further: on the % scale 0 is the no-effect control and ±100 the full control effect; nearly all actives have a fitted effect of over 60% in size
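Concentration-response testing used A549 ARE_Fluc cells at 5000 cells/well. Following an 18-24 h compound incubation, viability was read by fluorescence (Ex 405/Em 525) and luciferase output by luminescence.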
* marks the source's active call; other numbers are inactive results; i = inactive; ? = inconclusive; . = no result given; [ ] = dose if it differs, or a comment. A selection: hits, their analogues and other compounds. The true share with any hit is near 3.8%. The call rests on the fitted dose curve; in most records, active means well fitted curve in the direction sought with a large enough effect; inconclusive means small, poorly fitted or top-dose-only effect, or another doubt; inactive means no such curve, though single readings can be large; an effect the other way counts as inactive or inconclusive. Potency means the concentration at half of the fitted maximal effect.

SMILES	HepG2 tox	A549 tox	TGFb SMAD3 inh	ATXN2 expr inh	ATXN viability	Nrf2 inh
O=C1CCN(CCc2ccccc2)CCN1[C@H](COc1ccccc1)c1ccccc1	-27.2%	-3.6%	10µM*	-19.1%	?	-1.3%
O=C(COc1ccccc1F)Nc1ccccc1C(=O)OCc1cc(=O)n2nc(C3CC3)sc2n1	-0.8%	-3.8%	5.3%	16.5%	i	.
CC(=O)NNC(=S)NC(=O)c1ccc(C)cc1	13.0%	6.8%	1.9%	.	i	?
O=[N+]([O-])c1ccc(N2CCN(C(=S)Nc3cccc(F)c3)CC2)cc1	-8.3%	-18.3%	?	.	?	16.4µM*
Cc1ccc(S(=O)(=O)Nc2cc3c(cc2NCc2ccccc2)n(C)c(=O)n3C)cc1	-28.7%	-15.7%	-9.9%	45.2%	i	?
O=C(CSc1nnc(-c2ccccc2Br)o1)Nc1nncs1	15.8µM*	11.2%	-14.0%	-21.1%	i	0.1%
Cc1cc(C(=O)CSc2nc(N)cc(N)n2)c(C)n1CCc1ccc(F)cc1	-35.8%	-19.4%	?	-28.9%	?	14.6µM*
O=C(Nc1ccncc1)c1ccc(-c2ccccc2)cc1	-21.2%	-0.5%	-33.5%	.	?	2.31µM*
COc1c(S(=O)(=O)N2CCN(c3ccc(F)cc3)CC2)ccc(Cl)c1Cl	-26.4%	13.5%	?	-25.6%	i	-18.5%
COc1ccc(C(=O)CCS(=O)(=O)c2ccc(C)cc2)cc1	7.08µM*	0.8%	?	6.3%	i	6.4%
CC(=O)N1CCc2cc(S(=O)(=O)NCCC3=CCCCC3)ccc21	-4.0%	-11.1%	-17.7%	?	i	3.66µM*
CCOc1ccc(S(=O)(=O)Nc2cccc(Cl)c2)cc1	-8.5%	?	-29.6%	-31.8%	i	13µM*
CCc1ccc(NC(=O)CC2C(=O)N(c3ccc(Cl)cc3)C(=O)N2C2CCCC2)cc1 (stereo unspecified)	-39.3%	?	?	.	.	?
CS(=O)(=O)c1ccccc1-c1nnc(NC(=O)c2cccc(N3C(=O)CCC3=O)c2)o1	-0.7%	7.2%	-19.6%	-16.5%	i	7.2%
C=CCN(C(=O)c1csnn1)C(C(=O)NC1CCCC1)c1ccccc1F (stereo unspecified)	-8.0%	-7.0%	2.4%	5.5%	i	?
O=C(OCC(=O)N1CCCC1=O)c1nc(Cl)c(Cl)c(Cl)c1Cl	-15.3%	-0.8%	-1.8%	?	31.6µM*	9.3%
CC(C)(C)c1ccc(-c2noc(CCC(=O)NCC3CCCO3)n2)cc1 (stereo unspecified)	-19.0%	-3.6%	6.8%	?	i	0.581µM*
O=C(Nc1ccccc1)c1ccc(F)c(S(=O)(=O)N2CCOCC2)c1	-7.1%	-1.9%	0.5%	2.8%	i	14.9%
CCOC(=O)/C(=C\c1ccc(N2CCC(c3ccccc3)=N2)cc1)C(C)=O	4.6%	17.2%	5.8%	11.8%	i	116.1%
Cc1cc(SC#N)cc(C)c1NC(=O)CCl	11.2µM*	-20.4%	?	-9.0%	?	-3.9%
CCS(=O)(=O)CCSc1nc2ccccc2s1	5.9%	-6.4%	8.2%	6.0%	i	6.5%
CCN(CC)C(=O)CN(c1cc2c(cc1OC)oc1ccccc12)S(=O)(=O)c1ccccc1	6.4%	?	?	3.8%	i	16.4µM*
O=c1c2ccccc2sc2c(CO)ccc(NCCN3CCCCC3)c12	-9.9%	?	?	18.9µM*	?	?
Cc1cccc(-c2oc3ccc(-c4ccc5c(c4)OCO5)cc3c2C(=O)OCc2ccc(O)cc2)c1	8.4%	-18.0%	-4.3%	-26.5%	?	?
CCOC(=O)c1sc(N(Cc2ccccc2)C(=O)COC(=O)c2ccccc2O)nc1C	1.7%	-4.1%	-1.1%	22.6%	i	14.7%
CCOC(=O)Cc1ccc(NS(=O)(=O)c2ccc(SC)cc2)cc1	2.9%	-7.9%	-6.6%	-4.3%	i	?
